38 compounds from PubChem BioAssay AID651791 (National Center for Advancing Translational Sciences (NCATS), 2012) can be followed below.

The structures appear in SMILES notation. Records with an inconclusive call do not appear. Activity calls are given as the source filed them. Calls follow the shape of the dose curve; as a rule, active = well fitted inhibition curve with a large enough effect; inconclusive = small, poorly fitted or top-dose-only effect; inactive = no such curve, though single readings can be large or run the other way.
Potency is read from the fitted curve at half-maximal effect.

The experiment in a line: InCell qHTS Assay for Inhibitors of the mTORC1 Signaling Pathway in MEF (Tsc2-/-, p53-/-) Cells: Hit Validation.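 Also: phospho-S6 Ser235/236 signal normalized to propidium iodide cell count per well; nearly all actives have a fitted effect of over 75% in size.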 As to conditions: phospho-rpS6 immunofluorescence, 24 h; activity change, negative = inhibition: at 38.3 µM (top of the series).
In the case of `CS(=O)(=O)c1ncc(Cl)c(C(=O)N(Cc2ccc(Cl)cc2)Cc2ccco2)n1`, the Potency is 3.29 µM (active).
As to `CC1CCCCN1c1nnc(NC(=O)Nc2ccccc2F)s1` (stereo not drawn), the activity change, negative = inhibition was -100%.
Turning to `CCOc1ccccc1NC(=O)c1cn(C2CCCC2)c(=O)c2c1c1ccccc1n2C`, the activity change, negative = inhibition was -100%.
On to `O=C(Nc1ccc(F)c(F)c1)c1ccc(F)c(S(=O)(=O)N2CCC3(CC2)OCCO3)c1`, for which the activity change, negative = inhibition is -100%.
On to `Cc1ccc(NC(=O)Cn2cc(C(=O)C3CCCCC3)c3ccccc32)cc1`, for which the activity change, negative = inhibition was -100%.
Turning to `COc1ccc(CCNC(=O)CCCn2nc(C)c3sc4ccccc4c3c2=O)cc1OC`, the activity change, negative = inhibition was -100%.
For the compound `COc1ccc(S(=O)(=O)N(C(=O)c2ccncc2)c2ccc3oc(C)c(C(C)=O)c3c2)cc1`, the activity change, negative = inhibition is -100%.
Same read-out and setting: the value for `Cc1cccc(-n2cnc3cc(C(=O)NC4CCCCCC4)ccc32)c1` was -100%; that for `C=C(C)CSc1nc(-c2ccccc2)cc(-c2ccc(OC)cc2)c1C#N` was -100%; that for `CC1=Nc2cc(C(=O)NCCc3ccc(Cl)cc3)ccc2Sc2ccc(C)cc21` was -100%.
Turning to `CCOC(=O)N1CCN(Cc2nc3cc(NC(=O)C(C)C)ccc3n2C(C)C)CC1`, the activity change, negative = inhibition was -100%.
Turning to `CCOC(=O)c1cnc2ccc(C)cc2c1Nc1ccc(N(CC)CC)cc1`, the activity change, negative = inhibition is -100%.
With `COc1cc(C(=O)Nc2ccc(NC(=O)c3ccc(C(C)(C)C)cc3)cc2)cc(OC)c1OC`, the activity change, negative = inhibition is -100%.
Regarding `Cc1cc(OCC(=O)Nc2cc(-c3nc4ccccc4[nH]3)ccc2C)ccc1Cl`, the activity change, negative = inhibition is -100%.
As to `CCC(C)S(=O)(=O)c1oc(-c2ccc(F)cc2)nc1S(=O)(=O)c1ccc(F)cc1` (stereo not drawn), the Potency is 1.47 µM (active).
Consider `Cc1c(C(=O)OC2CCC(C)CC2)[nH]c2c1C(=O)CC(c1ccc(F)cc1)C2` (stereo not drawn), for which the activity change, negative = inhibition was -1.27%.
Same read-out and setting: under `COc1cccc(-n2c(-c3ccco3)nc3c(cnn3-c3ccc(C)cc3)c2=O)c1` stands -100%.
Turning to `CCCC1=Nc2cc(C(=O)NCc3ccccc3)ccc2Sc2ccccc21`, the activity change, negative = inhibition is -100%.
Consider `CC(C)CCNC(=O)C(=O)Nc1c2c(nn1-c1ccc(Cl)cc1)CSC2`, for which the Potency is 18.5 µM (active).
With `CC(C)(C)C1CCc2c(sc(NC(=O)C3c4ccccc4Oc4ccccc43)c2C(N)=O)C1` (stereo not drawn), the activity change, negative = inhibition is -100%.
For the compound `Cc1ccc(NC(=O)c2c(NC(=O)C(F)(F)F)sc3c2CCCCC3)cc1`, the activity change, negative = inhibition is -100%.
Regarding `CCOc1ccc(-c2cnc(NCc3ccc(C(F)(F)F)cc3)n2C)cc1`, the activity change, negative = inhibition is -100%.
`CCCN1C(=O)C(O)(CC(=O)c2ccc(C(C)C)cc2)c2ccccc21` (stereo not drawn): the activity change, negative = inhibition was -100%.
On to `CCCn1c2ccc(C)cc2c2nnc(SCCN3CCCCC3)nc21`, for which the activity change, negative = inhibition is -100%.
Same read-out and setting: the value for `COc1ccc(-n2ncc3c(NCCCOC(C)C)ncnc32)cc1` was -100%.
Regarding `COc1ccc(N2CCN(C(=O)C(C)n3nc(C)c4sc5ccccc5c4c3=O)CC2)cc1` (stereo not drawn), the activity change, negative = inhibition was -100%.
For the compound `Cc1c(Cl)ccc2sc(NC(=O)c3ccc(S(=O)(=O)N4CCCc5ccccc54)cc3)nc12`, the activity change, negative = inhibition was -3.12%.
As to `CCN(CC)c1ccc(NC(=O)CCS(=O)(=O)c2cccc3nsnc23)c(C)c1`, the activity change, negative = inhibition was -100%.
For the compound `Cc1cccc(CS(=O)(=O)c2ncc(Cl)c(C(=O)NCc3ccccc3)n2)c1`, the Potency is 10.4 µM (active).
Consider `COc1cc(CN(C(=O)COc2ccc(C)c(C)c2)c2ccccn2)cc(OC)c1OC`, for which the activity change, negative = inhibition was -100%.
The same measure, in the same setting: under `CC1=Nc2cc(C(=O)NC(C)C)ccc2Sc2ccc(C)cc21` stands -100%; under `Cc1cc(-c2ccc(S(=O)(=O)Nc3cccc(C)c3C)s2)on1`, -21.8%; under `CCOC(=O)N1CCN(Cc2nc3cc(NC(=O)CC(C)C)ccc3n2C(C)C)CC1`, -100%.
Consider `CCOC(=O)c1sc2ccccc2c1S(=O)(=O)Nc1ccc(CC)cc1`, for which the activity change, negative = inhibition is -100%.
`Cc1ccc(CNS(=O)(=O)c2cc(C(=O)Nc3cccc(C(F)(F)F)c3)ccc2F)cc1`: the activity change, negative = inhibition is -100%.
For the compound `CCn1c(CC2C(=O)N(C)c3ccc(Br)cc32)nc2ccccc2c1=O` (stereo not drawn), the activity change, negative = inhibition was -100%.
Consider `COc1ccc2c(c1)CC(C(=O)Nc1cc(Cl)ccc1C)CO2` (stereo not drawn), for which the activity change, negative = inhibition is -100%.
Turning to `COc1cc(-c2ccno2)ccc1S(=O)(=O)N1CCN(c2cc(C)ccc2C)CC1`, the activity change, negative = inhibition was -100%.
